In the library only some 4.6% were active in any assay of this set; here they are far more common.
hcDAF-12 act – activates DAF-12 receptor from parasite H. contortus; HEK293 hcDAF-12 lit1-tk-luc reporter, luminescence; 0% DMSO, 100% Δ7-dafachronic acid; activation, % at 6.8 µM; 370,000 compounds, 1.4% hits;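 active = activation above the mean of all tested compounds plus 3 SD, cut at about 5.5% in these data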
DAX1 inh-1 – blocks DAX1 repression of SF-1 activated StAR promoter; HEK293T StAR-luciferase reporter, SF-1/DAX-1 repression relief; inhibition, % at 6.8 µM; 370,000 compounds, 1.1% hits; AID 652010;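 active = inhibition above the mean over all tested compounds plus 3 SD, cut at about 3.6% in these data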;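 note: higher inhibition means more luminescence from relief of DAX-1 repression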
Wee1 degr inh – blocks degradation of human Wee1 kinase | 220,000 compounds, 1.2% hits | reporter increase, % at 5 µM | AID 1321 | HeLa Luc-Wee1K328M stability, luciferase luminescence; 100% = proteasome inhibitor MG132 effect | P30291;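 active = activation above the mean of all tested compounds plus 3 SD, set per screening run, cut at about 8.8% in these data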;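 note: cells exposed to compound for 20 h before luminescence read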
DAX1 inh-2 – NR0B1 (DAX1) inhibition | P51843 | HEK293 Gal4-DAX1 luciferase reporter, luminescence | inhibition, % at 6.75 µM | 340,000 compounds, 0.99% hits;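 active = inhibition above the mean over all tested compounds plus 3 SD, cut at about 4.2% in these data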;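 note: inhibition shows as a rise in luminescence from relieved DAX1 repression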
Target sequence (P51843 207-470 limits assumed): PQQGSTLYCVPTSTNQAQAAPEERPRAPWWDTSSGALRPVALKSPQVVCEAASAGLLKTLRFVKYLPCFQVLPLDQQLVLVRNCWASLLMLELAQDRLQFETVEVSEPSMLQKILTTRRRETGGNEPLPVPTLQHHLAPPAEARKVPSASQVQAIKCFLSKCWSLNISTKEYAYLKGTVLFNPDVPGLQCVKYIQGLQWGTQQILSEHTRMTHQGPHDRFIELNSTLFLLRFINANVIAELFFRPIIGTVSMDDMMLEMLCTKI
hgDAF-12 ag – activates the H. glycines DAF-12 receptor ligand-binding domain; HEK293 GAL4-hgDAF12 UAS-luciferase reporter, agonist luminescence; normalized to butyrate control; AID 687014; 370,000 compounds, 1.8% hits; activation, % at 6.8 µM;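 active = activation above a cutoff set at the mean of all screened compounds plus 3 SD, cut at about 10% in these data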
ssDAF12 agonist – activators of S. stercoralis DAF-12 nuclear receptor; HEK293 ssDAF-12/GRIP1 lit1-tk-luc reporter, luminescence; % of 3 µM dafachronic acid response; activation, % at 6.8 µM; 370,000 compounds, 1% hits; AID 652126;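 active = activation above the mean over all tested compounds plus 3 SD, cut at about 0.9% in these data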
DAX1 inh confirm – confirmation of human DAX1 (NR0B1) inhibitors; shares compounds with DAX1 inh-1; HEK293T StAR-promoter luciferase reporter, SF-1/DAX-1 repression; inhibition, % at 6.8 µM; 2,400 compounds, 87% hits;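 active = inhibition above the average of every tested compound plus 3 SD, cut at about 3.8% in these data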;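 note: active compounds raise luminescence by relieving repression of the StAR reporter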
Target sequence (P51843 whole entry, looked up): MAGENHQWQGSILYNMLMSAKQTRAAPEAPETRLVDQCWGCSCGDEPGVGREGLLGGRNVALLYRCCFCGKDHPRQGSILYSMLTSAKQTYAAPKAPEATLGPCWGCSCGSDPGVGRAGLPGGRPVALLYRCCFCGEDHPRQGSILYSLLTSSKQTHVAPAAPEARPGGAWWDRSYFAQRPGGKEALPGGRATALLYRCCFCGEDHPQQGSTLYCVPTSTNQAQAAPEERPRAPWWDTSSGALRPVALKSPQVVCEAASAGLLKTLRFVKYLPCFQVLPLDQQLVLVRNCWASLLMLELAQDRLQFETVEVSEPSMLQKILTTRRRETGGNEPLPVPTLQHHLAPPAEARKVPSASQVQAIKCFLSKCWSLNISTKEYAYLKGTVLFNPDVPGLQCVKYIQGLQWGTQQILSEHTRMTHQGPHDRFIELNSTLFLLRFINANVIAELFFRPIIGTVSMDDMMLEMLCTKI
SF1 mutant ctr – nonselective inhibitor or artifact in SF-1 mutant DAX1 counter-screen; shares compounds with DAX1 inh-1; HEK293 StAR-luciferase, SF-1 AF2 mutant, luminescence; inhibition, % at 6.8 µM; 2,400 compounds, 78% hits;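 active = inhibition above the mean of all tested compounds plus 3 SD, cut at about 3% in these data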
LXRb hcDAF ctr – activates human LXR-beta, counter-screen for hcDAF-12 agonists. shares compounds with hcDAF-12 act. HEK293 Gal4-LXR tk-luc reporter, luminescence, 24 h; normalized: DMSO 0%, positive control 100%. activation, % at 6.8 µM. 3,400 tested, under 10 active. AID 743027;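 active = mean percent activation of the reporter above a cutoff set as the average over tested compounds plus their standard deviation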
hcDAF12 conf – hcDAF-12 agonism, confirmation assay. activation, % at 6.8 µM. 3,400 compounds, 61% hits. HEK293 hcDAF-12 lit1-tk-luc reporter, luminescence; % of Δ7-dafachronic acid response. shares compounds with hcDAF-12 act;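 active = mean activation across triplicate tests above the threshold derived from the earlier primary screen, cut at about 5.5% in these data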
hgDAF12 conf – confirmation of H. glycines DAF-12 agonists; shares compounds with hgDAF-12 ag; HEK293 GAL4-hgDAF12 luciferase reporter, agonist mode; percent of butyrate response; activation, % at 6.8 µM; 3,300 compounds, 80% hits;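 active = mean activation over triplicate wells above the hit cutoff derived from the earlier primary screen, cut at about 11% in these data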
LXR ag 2 – counter-screen for DAF-12 agonists: agonists of human LXR-beta; shares compounds with hgDAF-12 ag; activation, % at 6.8 µM; AID 743051; HEK293 Gal4-LXR luciferase reporter, 24 h; 3,300 tested, under 10 active;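 active = mean activation of the triplicate above a set limit carried over from the primary screen, none filed active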
Large screens that a line does not name were inactive (follow-up assays come after a bar, where shown).

Cc1cc(C)n2nc(SCC(=O)NC(=O)c3ccccc3Cl)nc2n1	none (no result: Wee1 degr inh)
O=C(c1cc2c(ccc3ccccc32)o1)N1CCCCC1	hcDAF-12 act 6.8, DAX1 inh-1 15, hgDAF-12 ag 18, ssDAF12 agonist 1.2 (no result: Wee1 degr inh) | DAX1 inh confirm 15 | SF1 mutant ctr 8.7 | LXRb hcDAF ctr inactive | hcDAF12 conf inactive | hgDAF12 conf 14 | LXR ag 2 inactive
O=C(NCC1CCCO1)c1ccc(Br)c(S(=O)(=O)N2CCOCC2)c1 (configuration not stated)	none (no result: Wee1 degr inh)
CCCc1nc2c(Cl)cc(C(F)(F)F)cn2c1Cc1ccc(OC)cc1C	none (no result: Wee1 degr inh, DAX1 inh-2)
Cc1cccc(-n2ncc3c(N)ncnc32)c1	none
O=C(/C=C/Nc1ccccc1F)c1ccc(Br)cc1	hcDAF-12 act 12.3, DAX1 inh-1 5.2, hgDAF-12 ag 16.6, ssDAF12 agonist 1.5 | DAX1 inh confirm 13.8 | SF1 mutant ctr 8.4 | LXRb hcDAF ctr inactive | hcDAF12 conf 13.6 | hgDAF12 conf 22.6 | LXR ag 2 inactive
COc1ccc2nc(NC(=O)c3ccoc3C)sc2c1	hcDAF-12 act 9.9, DAX1 inh-1 5.5, hgDAF-12 ag 14.8 | DAX1 inh confirm 14.2 | SF1 mutant ctr 4.4 | LXRb hcDAF ctr inactive | hcDAF12 conf 5.9 | hgDAF12 conf 19.1 | LXR ag 2 inactive
CCOc1ccc(C2OCCC(C)O2)cc1OC (configuration not stated)	none (no result: Wee1 degr inh)
CC1NC(=O)c2ccccc2-n2c1nc1ccc(F)cc1c2=O (configuration not stated)	none (no result: Wee1 degr inh, DAX1 inh-2)
NC(=O)c1cc(Cl)ccc1OCC(=O)Nc1ccc2c(c1)OCO2	DAX1 inh-1 12.2, hgDAF-12 ag 15.6 (no result: Wee1 degr inh) | DAX1 inh confirm 12.3 | SF1 mutant ctr 8.7 | hgDAF12 conf 14.8 | LXR ag 2 inactive
c1cncc(-c2nc3cc4ccccc4cc3[nH]2)c1	hcDAF-12 act 9.5, DAX1 inh-1 7.8, DAX1 inh-2 4.6, hgDAF-12 ag 20.6, ssDAF12 agonist 1.5 | DAX1 inh confirm 11.0 | SF1 mutant ctr 5.3 | LXRb hcDAF ctr inactive | hcDAF12 conf 9.6 | hgDAF12 conf 20.6 | LXR ag 2 inactive
CCNC(=S)NNC(=O)c1cc(-c2ccc(OC)cc2)nc2ccccc12	DAX1 inh-1 5.5, hgDAF-12 ag 18.3 | DAX1 inh confirm 15.1 | SF1 mutant ctr 8.8 | hgDAF12 conf 17.7 | LXR ag 2 inactive
O=C(Nc1nc2ccccc2[nH]1)c1cc2ccccc2o1	hcDAF-12 act 13.6, DAX1 inh-1 8.0, hgDAF-12 ag 21.4 | DAX1 inh confirm 9.4 | SF1 mutant ctr 7.6 | LXRb hcDAF ctr inactive | hcDAF12 conf 9.1 | hgDAF12 conf 19.4 | LXR ag 2 inactive
O=C(Nc1nc2c(F)cccc2s1)c1ccco1	hcDAF-12 act 5.6, DAX1 inh-1 4.8, hgDAF-12 ag 16 (no result: Wee1 degr inh) | DAX1 inh confirm 6.8 | SF1 mutant ctr 6.7 | hgDAF12 conf 17 | LXR ag 2 inactive
Cc1ccc(/C=C(\C#N)C(=O)Nc2ccccn2)o1	DAX1 inh-1 11, hgDAF-12 ag 18 | DAX1 inh confirm 10 | SF1 mutant ctr 7.6 | hgDAF12 conf 13 | LXR ag 2 inactive
CN1c2ccc(C#CC3CC3)cc2[C@@H]2[C@@H](CCN2C(=O)C2CCOCC2)[C@H]1CO	none (no result: Wee1 degr inh, DAX1 inh-2)
COc1ccc(/C=C(\C#N)C(=O)Nc2ccccn2)cc1	none (no result: Wee1 degr inh)
CC(OC(=O)c1ccc2c(c1)OCCO2)C(=O)c1ccccc1 (configuration not stated)	hcDAF-12 act 7.3, DAX1 inh-1 12, DAX1 inh-2 4.9, hgDAF-12 ag 14 (no result: Wee1 degr inh) | DAX1 inh confirm 11 | SF1 mutant ctr 6.8 | LXRb hcDAF ctr inactive | hcDAF12 conf 7.8 | hgDAF12 conf 16 | LXR ag 2 inactive
O=C(/C=C/c1ccco1)N1CCc2ccccc21	hcDAF-12 act 15.6, DAX1 inh-1 10.2, hgDAF-12 ag 15.8, ssDAF12 agonist 1.5 | DAX1 inh confirm 12.9 | SF1 mutant ctr 6.4 | LXRb hcDAF ctr inactive | hcDAF12 conf 11.4 | hgDAF12 conf 20.7 | LXR ag 2 inactive
N#CCCN(C(=O)COC(=O)CCNS(=O)(=O)c1ccccc1)c1ccccc1	none (no result: Wee1 degr inh)
O=C(OCc1cn(Cc2cc(F)cc(F)c2)nn1)N1CCOCC1	none (no result: Wee1 degr inh, DAX1 inh-2)
COc1ccc(-c2cnc3c(-c4ccc(F)cc4)cnn3c2N)cc1	none (no result: Wee1 degr inh)
CCn1c(C)cc(C(=O)CSc2nnnn2C2CCCC2)c1C	DAX1 inh-1 9.6, hgDAF-12 ag 13.4 (no result: Wee1 degr inh) | DAX1 inh confirm 12.6 | SF1 mutant ctr 7.4 | hgDAF12 conf 16.9 | LXR ag 2 inactive
c1csc(-c2cn3ccc4ccccc4c3n2)c1	hcDAF-12 act 14.3, DAX1 inh-1 4.8, hgDAF-12 ag 16.8, ssDAF12 agonist 2.5 | DAX1 inh confirm 8.3 | SF1 mutant ctr 5.4 | LXRb hcDAF ctr inactive | hcDAF12 conf 14.7 | hgDAF12 conf 17.8 | LXR ag 2 inactive
CC(C)Oc1cc(O)c2c(=O)c(-c3ccc(O)cc3)coc2c1	hcDAF-12 act 7.6, DAX1 inh-1 5.3, hgDAF-12 ag 26 | DAX1 inh confirm 11 | SF1 mutant ctr 5.7 | LXRb hcDAF ctr inactive | hcDAF12 conf inactive | hgDAF12 conf 20 | LXR ag 2 inactive
Clc1ccc(/C=N/Nc2nnc(Cl)c3ccccc23)cc1	hcDAF-12 act 7.0, ssDAF12 agonist 1.6 | LXRb hcDAF ctr inactive | hcDAF12 conf 8.7
COc1ccc2cc3cc(C(=O)NC4CC4)sc3nc2c1	hcDAF-12 act 18, DAX1 inh-1 15, hgDAF-12 ag 24 (no result: Wee1 degr inh) | DAX1 inh confirm 14 | SF1 mutant ctr 4.2 | LXRb hcDAF ctr inactive | hcDAF12 conf 8.7 | hgDAF12 conf 16 | LXR ag 2 inactive
OC(c1cc(Cl)cc(Cl)c1)c1ncc(-c2ccccc2F)[nH]1 (configuration not stated)	none (no result: Wee1 degr inh, DAX1 inh-2)
CCOC(=O)CC1C(=O)NCCN1C(=S)NC(=O)c1ccc(C)c(Br)c1 (configuration not stated)	none (no result: Wee1 degr inh)
O=C(Nc1ccc(C(=O)O)cc1)/C(=C\c1ccco1)NC(=O)c1ccc(Br)cc1	none (no result: Wee1 degr inh)
CC(C)N(C(=O)CSc1nc2ccccc2n1-c1ccccc1)C(C)C	none
